In PubChem BioAssay (Tox21):
A number with no mark means an inactive call. Records with an inconclusive call do not appear. Entries that show only a call come without a potency. Active and inactive are the calls of the source. Unless noted, calls follow the shape of the dose curve; as a rule, active = well fitted curve in the direction sought with a large enough effect in the repeat runs; inconclusive = weak or mixed curves; inactive = no such curve, though single readings can be large; an effect the other way counts as inactive or inconclusive.

Tests used:
[1] = qHTS assay to identify small molecule antagonists of the sonic hedgehog signaling (Shh) pathway (AID 1259369; calls by dose curve; also: nearly all actives have a fitted effect of over 45% in size; also: potency is read from the fitted curve at half-maximal effect)
In short: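 Antagonist mode: compound added to 3T3 Gli1-Luc cells followed by conditioned-medium stimulation, 24 h at 37 C, 5% CO2. Inhibition taken as loss of Gli1-driven luciferase luminescence.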

[2] = target: Estrogen receptor beta (Homo sapiens) (UniProt Q92731); test: qHTS assay to identify small molecule agonists of the estrogen receptor beta (ER-beta) signaling pathway (AID 1259377; active = well fitted activation curve with a large enough effect in the signal ratio in the repeat runs, not every such curve was filed as active; the % refers to the signal ratio)
In short: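 Ratiometric beta-lactamase FRET read-out came after 2 h substrate loading at room temperature. It followed 16 h compound treatment at 37C of GripTite HEK293T cells carrying a UAS-bla reporter, plated in 2% charcoal-stripped FBS medium.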

[3] = target: Estrogen receptor beta (Homo sapiens) (UniProt Q92731); test: qHTS assay to identify small molecule antagonists of the estrogen receptor beta (ER-beta) signaling pathway (AID 1259378; active = well fitted inhibition curve with a large enough effect in the signal ratio in the repeat runs, not every such curve was filed as active; the % refers to the signal ratio)
In short: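 Antagonist mode: compounds added to beta-lactamase reporter HEK293T ER-beta-UAS cells stimulated with E2 (1nM final), 16 hr at 37C. LiveBLAzer B/G FRET substrate, 2 hours room temperature, fluorescence read-out.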

[4] = qHTS assay to identify small molecule agonists of the androgen receptor (AR) signaling pathway in the presence of an antagonist - cell viability counter screen (AID 1259379);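 also: MDA-kb2 human breast cancer cells carrying an MMTV luciferase reporter; series mostly up to about 92 µM; nearly all actives have a fitted effect of over 25% in size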
In short: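 Cytotoxicity counter-screen run in the same wells as the nilutamide-challenged (3.0 µM final) AR agonist assay in MDA-kb2 cells. Compounds tested at 15 concentrations for 16 h, 37 °C without CO2; CellTiter-Fluor fluorescence read.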

[5] = qHTS assay to identify small molecule agonists of the estrogen receptor beta (ER-beta) signaling pathway - cell viability counter screen (AID 1259380); also: nearly all actives have a fitted effect of over 30% in size
In short: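 Cell viability counter screen: CellTiter-Glo luminescence (30 min, room temperature) measured in the same wells as the beta-lactamase readout, after 16 hr compound exposure at 37C of ER-beta-bla HEK293T cells in 2% charcoal-stripped FBS medium.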

[6] = target: Estrogen receptor (Homo sapiens) (UniProt P03372); test: qHTS assay to identify small molecule agonists of the estrogen receptor alpha (ER-alpha) signaling pathway in the presence of an antagonist (AID 1259383; calls by dose curve; also: nearly all actives have a fitted effect of over 15% in size; also: potency is read from the fitted curve at half-maximal effect; as to activation: top concentration of the series differs between compounds)
In short: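 Agonist-mode confirmation run in the presence of 10.0nM (final) ICI-182,780 antagonist. The reporter was ERE-driven luciferase in VM7Luc4E2 cells, grown in charcoal-stripped serum. Cells were exposed to 15-concentration compound series for 22hr, then ONE-Glo luminescence was read.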

[7] = qHTS assay to identify small molecule agonists or antagonists of the thyroid stimulating hormone receptor (TSHR) signaling pathway - wild type cell line counter screen (AID 1259384; calls by dose curve)
In short: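 Counter screen in untransfected Hek293: compounds (15-point titration, triplicate) plus phosphodiesterase inhibitor Ro20-1724 added after 18 h plating; 30 min RT. Intracellular cAMP via competitive d2/cryptate immunoassay, 1 h incubation.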

[8] = target: Thyrotropin receptor (Homo sapiens) (UniProt P16473); test: qHTS assay to identify small molecule antagonists of the thyroid stimulating hormone receptor (TSHR) signaling pathway (AID 1259385; calls by dose curve; also: nearly all actives have a fitted effect of over 20% in size)
In short: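 Antagonist mode: compound-treated TSHR-expressing HEK293 cells were stimulated with 1.5 ng/mL TSH (final) in presence of Ro20-1724 for 30 min at RT. HTRF cAMP detection after 1 h; each compound tested at 15 concentrations, triplicate.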

[9] = target: Progesterone receptor (Homo sapiens) (UniProt P06401); test: qHTS assay to identify small molecule agonists of the progesterone receptor (PR) signaling pathway (AID 1346784; calls by dose curve; also: nearly all actives have a fitted effect of over 30% in size)
In short: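 Agonist qHTS: compounds pinned onto 3,000 PR-UAS-bla HEK 293T cells per well in charcoal-stripped serum medium, 16hr at 37C, then beta-lactamase activity measured by LiveBLAzer FRET fluorescence after 2 hours at room temperature.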

[10] = qHTS assay to identify small molecule antagonists of the progesterone receptor (PR) signaling pathway - cell viability counter screen (AID 1346798); also: series mostly up to about 92 µM; nearly all actives have a fitted effect of over 50% in size
In short: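 Cytotoxicity read as CellTiter-Glo luminescence (30 min, room temperature) in the same wells as the beta-lactamase readout. HEK293T PR-UAS-bla cells in charcoal-stripped 2% FBS received compound and R5020, then 16 h at 37C, 5% CO2.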

[11] = qHTS assay to identify small molecule agonists of the progesterone receptor (PR) signaling pathway - cell viability counter screen (AID 1346799; calls by dose curve; also: nearly all actives have a fitted effect of over 45% in size; also: potency is read from the fitted curve at half-maximal effect)
In short: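 Cytotoxicity measured by CellTiter-Glo luminescence (30 min, RT) in the same wells as the PR beta-lactamase agonist read. Those HEK293T cells had 16 h compound treatment at 37 C in 2% charcoal-stripped FBS medium.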

[12] = qHTS assay to identify small molecule antagonists of the TGF-beta/Smad signaling pathway - cell viability counter screen (AID 1346824); also: nearly all actives have a fitted effect of over 50% in size
In short: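 Cytotoxicity counter-screen run in the same wells as the beta-lactamase Smad reporter read: CellTiter-Glo luminescence after 30 min at room temperature. HEK 293T SBE-bla cells had 5 hr compound exposure at 37 C with TGF-beta1 (0.25 ng/mL stock).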

[13] = qHTS assay to identify small molecule agonists of the TGF-beta/Smad signaling pathway - cell viability counter screen (AID 1346829); also: top concentration of the series differs between compounds; nearly all actives have a fitted effect of over 45% in size
In short: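 Same-well cytotoxicity: CellTiter-Glo added after the 2 hr room-temperature beta-lactamase substrate step, luminescence measured 30 min later; cells had 5 hr of compound at 37 C.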

[14] = qHTS assay to identify small molecule agonists of the TGF-beta/Smad signaling pathway (AID 1346859; active = well fitted activation curve with a large enough effect in the signal ratio in the repeat runs, not every such curve was filed as active; the % refers to the signal ratio; also: series mostly up to about 77 µM)
In short: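 Fluorescence (ex 405 nm; em 460 and 530 nm) was read 2 h after LiveBLAzer FRET substrate at RT. The preceding compound treatment of overnight-plated SBE-bla HEK293T cells lasted 5 h at 37 C.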

[15] = target: Thyrotropin-releasing hormone receptor (Homo sapiens) (UniProt P34981); test: qHTS assay to identify small molecule antagonists of the thyrotropin-releasing hormone receptor (TRHR) signaling pathway (AID 1346877; active = well fitted inhibition curve with a large enough effect in the repeat runs, not every such curve was filed as active; also: series mostly up to about 51 µM)
In short: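 Antagonist mode: after a 5 min room-temperature compound exposure, cells were stimulated with 1 nM (final) TRH. Dye-loaded TRHR-HEK293 cells were used, and calcium-dependent fluorescence was followed for 3 min, with 15-point titrations run in triplicate.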

[16] = target: Thyrotropin-releasing hormone receptor (Homo sapiens) (UniProt P34981); test: qHTS assay to identify small molecule agonists of the thyrotropin-releasing hormone receptor (TRHR) signaling pathway (AID 1346891; calls by dose curve; also: series mostly up to about 58 µM)
In short: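 Agonist-mode intracellular calcium readout: kinetic fluorescence over 3 min at 1 s intervals after compound addition to TRHR-HEK293 cells (18 h seeded, 2 h dye-loaded at 37 C). Fifteen concentrations, triplicates.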

[17] = qHTS assay to identify small molecule antagonists of the estrogen receptor beta (ER-beta) signaling pathway - cell viability counter screen (AID 1259382);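 also: HEK293T cells carrying ER-beta-UAS-bla reporter stimulated with estradiol; series mostly up to about 92 µM; nearly all actives have a fitted effect of over 55% in size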
In short: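 Cytotoxicity was measured in the same wells by CellTiter-Glo luminescence after 30 min at room temperature. Cells were ER-beta-bla HEK293T in charcoal-stripped serum, given compound together with 1 nM E2 and incubated 16 h at 37C.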

[18] = qHTS assay to identify small molecule agonists of the estrogen receptor alpha (ER-alpha) signaling pathway in the presence of an antagonist - cell viability counter screen (AID 1259386); also: series mostly up to about 92 µM; nearly all actives have a fitted effect of over 30% in size
In short: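 Compounds tested at 15 concentrations for 22 h at 37C alongside 10.0nM (final) ICI-182,780 antagonist, in VM7Luc4E2 cells grown in phenol red-free, charcoal-stripped medium. Viability read by CellTiter-Fluor fluorescence after 1 h reagent incubation.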

[19] = target: Progesterone receptor (Homo sapiens) (UniProt P06401); test: qHTS assay to identify small molecule antagonists of the progesterone receptor (PR) signaling pathway (AID 1346795; active = well fitted inhibition curve with a large enough effect in the signal ratio in the repeat runs, not every such curve was filed as active; the % refers to the signal ratio)
In short: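 Antagonist mode with agonist R5020 at 1 nM final and 16 hr incubation at 37C. Reporter was beta-lactamase driven by UAS in HEK293T (PR-UAS-bla), 2% charcoal-stripped serum; signal from LiveBLAzer FRET substrate, 2 hr at room temperature.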

[20] = target: Androgen receptor (Homo sapiens) (UniProt P10275); test: qHTS assay to identify small molecule agonists of the androgen receptor (AR) signaling pathway in the presence of an antagonist (AID 1259381; calls by dose curve; also: nearly all actives have a fitted effect of over 15% in size)
In short: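 Agonist-mode confirmation run against 3.0 uM final nilutamide: compounds titrated at 15 concentrations onto MDA-kb2 MMTV-luciferase reporter cells. Luminescence measured with ONE-Glo following 16 hr incubation, 37C, 0% CO2.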

Estrogen receptor beta (Homo sapiens), sequence (Q92731 whole entry, looked up): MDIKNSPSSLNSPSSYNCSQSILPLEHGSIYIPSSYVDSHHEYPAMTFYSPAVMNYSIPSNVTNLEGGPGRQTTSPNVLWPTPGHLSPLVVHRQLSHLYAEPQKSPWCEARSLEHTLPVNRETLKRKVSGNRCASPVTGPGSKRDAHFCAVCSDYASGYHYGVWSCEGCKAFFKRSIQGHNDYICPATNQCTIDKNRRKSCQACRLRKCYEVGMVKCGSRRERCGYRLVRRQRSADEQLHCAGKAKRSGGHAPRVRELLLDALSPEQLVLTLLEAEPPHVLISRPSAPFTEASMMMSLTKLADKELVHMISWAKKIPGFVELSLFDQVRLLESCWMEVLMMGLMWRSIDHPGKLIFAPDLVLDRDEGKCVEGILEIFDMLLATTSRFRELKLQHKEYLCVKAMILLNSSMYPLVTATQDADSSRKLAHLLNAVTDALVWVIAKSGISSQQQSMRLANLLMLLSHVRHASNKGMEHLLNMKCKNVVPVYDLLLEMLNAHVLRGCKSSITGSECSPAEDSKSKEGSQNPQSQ
Progesterone receptor (Homo sapiens), sequence (P06401 whole entry, looked up): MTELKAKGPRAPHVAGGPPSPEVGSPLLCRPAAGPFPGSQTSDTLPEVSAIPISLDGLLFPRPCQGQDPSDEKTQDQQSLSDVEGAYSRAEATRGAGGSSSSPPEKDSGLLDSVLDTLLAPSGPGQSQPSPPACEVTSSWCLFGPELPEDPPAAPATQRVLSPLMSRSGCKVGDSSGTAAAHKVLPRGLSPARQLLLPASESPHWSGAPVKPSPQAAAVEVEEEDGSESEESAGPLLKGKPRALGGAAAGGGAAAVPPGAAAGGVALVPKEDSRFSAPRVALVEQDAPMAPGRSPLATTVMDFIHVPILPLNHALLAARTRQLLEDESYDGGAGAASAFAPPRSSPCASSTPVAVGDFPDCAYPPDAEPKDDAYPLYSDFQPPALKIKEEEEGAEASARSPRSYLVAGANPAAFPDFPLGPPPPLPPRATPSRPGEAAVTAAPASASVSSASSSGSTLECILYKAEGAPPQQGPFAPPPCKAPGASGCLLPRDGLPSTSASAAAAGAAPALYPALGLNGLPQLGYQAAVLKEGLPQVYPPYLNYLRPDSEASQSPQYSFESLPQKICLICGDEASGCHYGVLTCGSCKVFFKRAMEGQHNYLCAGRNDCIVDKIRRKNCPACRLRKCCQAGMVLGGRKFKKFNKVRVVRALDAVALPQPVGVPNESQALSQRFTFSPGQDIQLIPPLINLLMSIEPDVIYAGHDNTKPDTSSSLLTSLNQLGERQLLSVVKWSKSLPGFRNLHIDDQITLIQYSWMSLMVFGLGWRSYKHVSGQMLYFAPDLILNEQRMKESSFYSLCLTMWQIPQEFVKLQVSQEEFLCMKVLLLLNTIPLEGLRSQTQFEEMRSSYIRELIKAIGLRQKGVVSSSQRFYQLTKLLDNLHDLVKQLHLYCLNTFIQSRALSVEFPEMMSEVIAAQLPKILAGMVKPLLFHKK
Estrogen receptor (Homo sapiens), sequence (P03372 whole entry, looked up): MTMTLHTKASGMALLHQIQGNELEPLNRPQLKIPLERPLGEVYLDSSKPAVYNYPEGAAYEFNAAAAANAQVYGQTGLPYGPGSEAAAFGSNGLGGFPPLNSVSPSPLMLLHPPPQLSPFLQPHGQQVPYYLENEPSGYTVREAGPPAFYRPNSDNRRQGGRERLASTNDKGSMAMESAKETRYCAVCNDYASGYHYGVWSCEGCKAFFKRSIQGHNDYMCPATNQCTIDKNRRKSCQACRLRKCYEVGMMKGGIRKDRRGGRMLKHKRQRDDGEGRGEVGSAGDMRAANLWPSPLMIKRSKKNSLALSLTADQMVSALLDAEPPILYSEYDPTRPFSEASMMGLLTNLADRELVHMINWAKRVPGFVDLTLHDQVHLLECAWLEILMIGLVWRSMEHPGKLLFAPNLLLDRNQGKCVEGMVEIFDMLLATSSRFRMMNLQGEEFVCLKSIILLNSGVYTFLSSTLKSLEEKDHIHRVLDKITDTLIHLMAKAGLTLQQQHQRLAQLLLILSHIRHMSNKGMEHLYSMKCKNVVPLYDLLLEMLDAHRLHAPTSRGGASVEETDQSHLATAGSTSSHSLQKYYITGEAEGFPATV
Thyrotropin receptor (Homo sapiens), sequence (P16473 whole entry, looked up): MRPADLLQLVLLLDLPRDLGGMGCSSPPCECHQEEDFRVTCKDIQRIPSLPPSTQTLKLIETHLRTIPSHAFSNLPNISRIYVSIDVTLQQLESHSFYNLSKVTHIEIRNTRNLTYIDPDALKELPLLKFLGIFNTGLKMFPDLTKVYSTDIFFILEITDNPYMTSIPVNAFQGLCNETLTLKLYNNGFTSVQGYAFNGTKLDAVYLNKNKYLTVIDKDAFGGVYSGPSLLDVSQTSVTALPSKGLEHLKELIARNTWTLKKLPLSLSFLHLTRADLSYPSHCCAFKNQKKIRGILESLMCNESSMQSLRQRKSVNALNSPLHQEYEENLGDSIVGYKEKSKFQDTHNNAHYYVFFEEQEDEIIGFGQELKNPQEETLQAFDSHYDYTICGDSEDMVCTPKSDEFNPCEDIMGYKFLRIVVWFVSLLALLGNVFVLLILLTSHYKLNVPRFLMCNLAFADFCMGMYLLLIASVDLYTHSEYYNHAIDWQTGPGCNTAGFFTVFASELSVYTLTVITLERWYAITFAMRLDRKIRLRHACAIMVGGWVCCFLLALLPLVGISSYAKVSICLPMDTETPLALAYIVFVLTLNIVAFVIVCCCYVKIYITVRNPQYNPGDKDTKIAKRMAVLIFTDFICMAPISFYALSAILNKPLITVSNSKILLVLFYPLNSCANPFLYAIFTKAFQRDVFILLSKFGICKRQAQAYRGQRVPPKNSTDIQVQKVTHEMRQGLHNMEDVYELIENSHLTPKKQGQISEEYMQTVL
Thyrotropin-releasing hormone receptor (Homo sapiens), sequence (P34981 whole entry, looked up): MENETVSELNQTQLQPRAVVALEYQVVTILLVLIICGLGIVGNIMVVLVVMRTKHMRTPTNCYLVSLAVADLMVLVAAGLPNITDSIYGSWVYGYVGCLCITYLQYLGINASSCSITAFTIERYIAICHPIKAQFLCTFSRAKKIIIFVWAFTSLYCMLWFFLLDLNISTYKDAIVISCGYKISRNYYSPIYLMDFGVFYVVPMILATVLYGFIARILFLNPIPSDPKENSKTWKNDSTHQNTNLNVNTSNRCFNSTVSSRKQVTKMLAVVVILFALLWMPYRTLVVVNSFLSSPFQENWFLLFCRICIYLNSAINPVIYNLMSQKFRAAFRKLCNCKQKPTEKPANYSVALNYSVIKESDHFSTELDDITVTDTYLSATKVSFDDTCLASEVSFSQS
Androgen receptor (Homo sapiens), sequence (P10275 whole entry, looked up): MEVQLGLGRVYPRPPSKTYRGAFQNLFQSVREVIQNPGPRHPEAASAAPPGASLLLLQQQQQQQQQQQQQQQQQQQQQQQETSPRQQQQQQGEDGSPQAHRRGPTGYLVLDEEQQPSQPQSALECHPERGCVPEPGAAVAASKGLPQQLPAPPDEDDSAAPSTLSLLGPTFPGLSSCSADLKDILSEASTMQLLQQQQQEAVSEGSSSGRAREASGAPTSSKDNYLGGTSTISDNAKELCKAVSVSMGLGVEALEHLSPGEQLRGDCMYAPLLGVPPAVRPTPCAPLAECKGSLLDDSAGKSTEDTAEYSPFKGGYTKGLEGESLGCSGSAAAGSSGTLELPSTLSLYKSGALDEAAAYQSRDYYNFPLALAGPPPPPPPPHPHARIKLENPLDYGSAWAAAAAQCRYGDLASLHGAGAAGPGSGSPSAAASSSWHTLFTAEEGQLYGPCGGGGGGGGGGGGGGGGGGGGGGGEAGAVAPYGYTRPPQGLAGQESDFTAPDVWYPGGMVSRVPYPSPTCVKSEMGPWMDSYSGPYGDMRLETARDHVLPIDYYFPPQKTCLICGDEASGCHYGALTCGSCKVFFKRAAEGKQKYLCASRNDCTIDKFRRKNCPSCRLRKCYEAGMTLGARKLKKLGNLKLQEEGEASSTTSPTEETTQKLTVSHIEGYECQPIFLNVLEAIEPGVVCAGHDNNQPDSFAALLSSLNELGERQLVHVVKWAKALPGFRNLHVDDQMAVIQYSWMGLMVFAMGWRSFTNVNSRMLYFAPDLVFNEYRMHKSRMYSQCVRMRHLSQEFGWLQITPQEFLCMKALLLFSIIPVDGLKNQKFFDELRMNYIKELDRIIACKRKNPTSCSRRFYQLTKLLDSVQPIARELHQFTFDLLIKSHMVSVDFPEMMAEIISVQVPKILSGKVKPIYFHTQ

SMILES | Potency [1] | outcome [2] | Potency [3] | Potency [4] | Potency [5] | Potency [6] | Potency [7] | Potency [8] | Potency [9] | Potency [10] | Potency [11] | Potency [12] | outcome [13] | outcome [14] | outcome [15] | outcome [16] | Potency [17] | Potency [18] | Potency [19] | Potency [20]
CCC/C(=N\OCC)C1=C(O)CC(CC(C)SCC)CC1=O (configuration not stated) | 30.8 µM (active) | inactive | inactive | inactive | inactive | inactive | inactive | inactive | inactive | inactive | inactive | inactive | inactive | inactive | inactive | inactive |  |  |  | 
NC1=NC(=O)C(c2ccccc2)O1 (configuration not stated) | inactive | inactive | inactive | inactive | inactive |  | inactive | inactive | inactive | inactive | inactive | inactive | inactive |  | inactive | inactive | inactive | inactive | inactive | 
CCCCN(CCCCO)N=O | inactive | inactive | inactive | inactive |  | inactive | inactive | inactive | inactive | inactive | inactive | inactive | inactive |  | inactive | inactive | inactive | inactive | inactive | 
c1cc[c]([Hg][c]2ccccc2)cc1 | 0.545 µM (active) | inactive | inactive | inactive | inactive |  | inactive | inactive | inactive | inactive |  |  | inactive | inactive | inactive | inactive | inactive | inactive |  | inactive
COP(=S)(OC)Oc1ccc(S(N)(=O)=O)cc1 | inactive | inactive | inactive | inactive | inactive | inactive | inactive | inactive | inactive | inactive | inactive | inactive | inactive | inactive | inactive | inactive | inactive |  | inactive | 
CC1(C)COP(Oc2ccccc2)OC1 | inactive |  |  | inactive | inactive |  | inactive | inactive |  | inactive | inactive | inactive | inactive | inactive | inactive | inactive | inactive | inactive |  | inactive
O=[N+]([O-])c1ccc(CBr)cc1 | inactive |  |  | inactive | inactive | inactive | inactive | inactive | inactive | inactive |  | inactive | inactive | inactive | inactive | inactive | inactive | inactive | inactive | 
Cc1nnc2n1-c1sc(CCC(=O)N3CCOCC3)cc1C(c1ccccc1Cl)=NC2 | inactive |  |  | inactive | inactive | inactive | inactive | inactive |  | inactive | inactive | inactive | inactive |  |  |  | inactive | inactive |  | 
OCCBr | inactive |  | inactive | inactive | inactive | inactive | inactive | inactive | inactive | inactive | inactive | inactive | inactive | inactive | inactive | inactive | inactive | inactive |  | 
C=C(C)[C@@H]1CC=C(C=O)CC1 | inactive |  |  | inactive | inactive | inactive | inactive | inactive | inactive | inactive | inactive | inactive | inactive | inactive |  |  | inactive | inactive |  | 
ClCCCN1CCN(c2cccc(Cl)c2)CC1 | inactive |  |  | inactive | inactive | inactive | inactive | inactive |  | inactive | 1.19 µM (active) | inactive | inactive | inactive | inactive | inactive | inactive | inactive |  | 
CCCSP(=S)(OCC)Oc1ccc(Cl)cc1Cl (configuration not stated) | inactive |  |  | inactive | inactive | inactive | inactive |  | inactive | inactive |  | inactive | inactive | inactive | inactive | inactive | inactive | inactive |  | 
Cc1cccc(C#N)c1 | inactive |  | inactive | inactive | inactive | inactive | inactive | inactive | inactive | inactive | inactive | inactive | inactive |  | inactive | inactive |  | inactive | inactive | 
N#CC(O)c1ccccc1 (configuration not stated) | inactive |  | inactive | inactive | inactive |  | inactive | inactive | inactive | inactive | inactive | inactive | inactive | inactive | inactive | inactive | inactive | inactive | inactive | 
CCOP(=O)(N=C1SCCS1)OCC | inactive |  | inactive | inactive |  | inactive | inactive | inactive | inactive | inactive | inactive | inactive | inactive | inactive | inactive | inactive | inactive | inactive | inactive | 
COc1cccc(C(=O)NN(C(=O)c2cc(C)cc(C)c2)C(C)(C)C)c1C | inactive |  | inactive | inactive | inactive |  | inactive | inactive | inactive | inactive | inactive | inactive | inactive | inactive | inactive | inactive | inactive |  |  | 
c1coc(-c2nc3ccccc3[nH]2)c1 | inactive |  | inactive | inactive |  | 7.7 µM (active) | inactive | inactive | inactive | inactive | inactive | inactive | inactive |  | inactive | inactive |  | inactive | inactive | 
